PubChem BioAssay AID743397 (Broad Institute, 2014)
Among all 340,000 compounds or so, about 330 (0.097%) were called active. This excerpt belongs to a sample that is enriched for actives. A number with no mark means an inactive call.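 The calls were made as follows: active = mean replicate inhibition of at least 30% and at least 1% of replicates passing that level; inconclusive = only one of the two criteria is met; inactive = neither criterion is met.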

The molecules below were run on Voltage-dependent L-type calcium channel subunit alpha-1D (CaV1.3) ICDI/IQ interaction (assay: Disruptors of the CACNA1D IQ motif to Ca2+-dependent inactivation inhibitor domain association, primary screening, Förster resonance energy transfer in intact living cells, one concentration (AID 743397;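 also: 0% = median of the neutral control wells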)). Conditions: HEK cells, CFP/YFP FRET ICDI-IQ, plate reader, 10 min; at 12.3 µM; active compounds read high; percent FRET-ratio fall versus neutral wells.

**Q.** For Cc1cc(OC(=O)NCCc2ccc(F)cc2)ccc1F, which inhibition is on record?
**A.** -6.4%

**Q.** How did the inhibition turn out when CCCCC(=O)Nc1ccc(C(=O)Nc2cc(C(F)(F)F)ccc2Cl)cc1 was run?
**A.** -17.6%

**Q.** With NC(=O)c1ncn([C@@H]2O[C@H](C(=O)O)[C@@H](O)[C@H]2O)n1 as the molecule, how does the inhibition read?
**A.** -4.52%

**Q.** How did the inhibition turn out when CCOc1ccccc1C(=O)N1CCC[C@@H]1C(=O)N1CCC[C@H]1C(=O)NCc1ccccc1 was run?
**A.** -4.37%

**Q.** Which inhibition does the source give for N#Cc1cccc(Nc2c3c(nc4ccccc24)CCCC3)c1 here?
**A.** -2.56%

**Q.** For COC(=O)[C@@]12C[C@@H](CC(=O)NCCCCc3ccccc3)C(=O)N(CCc3ccc(OC)c(OC)c3)C1=CCC(C)(C)C2, which inhibition is on record?
**A.** -8.1%

**Q.** With Cc1ccc(O)c(NC(=S)NC(=O)COc2ccc(Br)cc2)c1 as the molecule, how does the inhibition read?
**A.** 40.4% (active)

**Q.** Which inhibition does the source give for CN[C@H]1C[C@H]2c3[nH]c4c(-c5ccccc5)cccc4c3CCN2C(=O)[C@H]1[C@H](C)O here?
**A.** -3.8%

**Q.** With Cc1ccc(NC(=O)N2c3ccccc3SC2c2ccco2)c(C)c1 (centres undefined) as the molecule, how does the inhibition read?
**A.** -10.9%

**Q.** CN1C(=O)C(Br)(Br)CC1c1cccnc1 (centres undefined) was tested. Which inhibition did it give?
**A.** -4.22%

**Q.** CC1CCN(CCCn2c(SCC(=O)NC3CCCC3)nc3ccccc3c2=O)CC1 was tested. Which inhibition did it give?
**A.** -1.93%

**Q.** With c1ccc2cc3c(NCCN4CCOCC4)ccnc3cc2c1 as the molecule, how does the inhibition read?
**A.** 147% (active)

**Q.** With COC(=O)[C@]12C[C@H](CC(=O)NCc3ccccc3)C(=O)N(CCC3=CCCCC3)C1=C[C@H](C(C)(C)C)O[C@@H]2C as the molecule, how does the inhibition read?
**A.** -8.62%

**Q.** Which inhibition does the source give for CCCN1C(=O)c2[nH]nc(-c3ccccc3)c2C1c1ccccc1 (centres undefined) here?
**A.** -3.81%

**Q.** For COC(=O)[C@]12C[C@H](CC(=O)NCCc3ccccc3OC)C(=O)N(Cc3ccccc3)C1=C[C@H](C(C)C)O[C@@H]2C1CC1, which inhibition is on record?
**A.** -8.67%

**Q.** O=C1[C@@H](c2ccccc2)[C@@H](c2ccccc2)N1c1ccccc1 was tested. Which inhibition did it give?
**A.** -7.31%

**Q.** Which inhibition does the source give for CCOc1ccc(C2C3=C(CCCC3=O)N(CC(=O)O)C3=C2C(=O)CCC3)cc1 here?
**A.** -13.8%

**Q.** Which inhibition does the source give for COC(=O)C1=C(C)NC(=S)NC1c1ccc(OC)cc1 (centres undefined) here?
**A.** -4.39%

**Q.** With CC[C@H](C)[C@H]1CNC(=O)C(=O)N1CC1CCN(CCc2ccc(OC)c(OC)c2)CC1 as the molecule, how does the inhibition read?
**A.** -5.2%

**Q.** For COc1ccccc1CCn1cnc(-c2ccccc2)c1C(C)C, which inhibition is on record?
**A.** -7.51%

**Q.** Cc1cc2c(nc1C)CCCN2C was tested. Which inhibition did it give?
**A.** -4.25%

**Q.** Which inhibition does the source give for Cc1nc2c(OCc3ccc(Cl)cc3)cccn2c1N(C)Cc1cccs1 here?
**A.** -6.54%

**Q.** With C[C@@H]1CN([C@H](C)CO)C(=O)CCCn2cc(nn2)CO[C@H]1CN(C)C(=O)Nc1ccc(N2CCCCC2)cc1 as the molecule, how does the inhibition read?
**A.** -8.15%

**Q.** With CCCn1c(=O)c(-c2ccccc2)c(O)c2ccccc21 as the molecule, how does the inhibition read?
**A.** -7.92%

**Q.** With COC(=O)c1cc2c(c3c4cc(F)ccc4n(S(=O)(=O)c4ccccc4)c13)C(=O)N(Cc1ccccc1OC)C2 as the molecule, how does the inhibition read?
**A.** -8.18%

**Q.** With O=[N+]([O-])c1cccc(Nc2c3ccccc3nc3ccccc23)c1 as the molecule, how does the inhibition read?
**A.** 87.1% (active)

**Q.** CC(C)CNc1cccc2c1S(=O)(=O)N[C@H](CC(C)C)CO2 was tested. Which inhibition did it give?
**A.** -5.08%

**Q.** Which inhibition does the source give for CC(C)[C@H]1COCCS(=O)(=O)N1Cc1ccccc1-c1cccc2c1sc1ccccc12 here?
**A.** -4.21%

**Q.** O=c1[nH]c(-c2ccccc2)cn1C1CCN(Cc2ccc(-c3nc4ccc(F)cc4nc3-c3ccccc3)cc2)CC1 was tested. Which inhibition did it give?
**A.** -6%

**Q.** CC(=O)C1=C(C)N(Cc2ccccc2)C(=S)NC1c1cccc(Br)c1 (centres undefined) was tested. Which inhibition did it give?
**A.** -5.09%

**Q.** Nc1nc2c(ncn2[C@@H]2O[C@H](C(=O)N[C@@H](Cc3ccccc3)C(=O)NCc3ccccc3)[C@@H](O)[C@H]2O)c(=O)[nH]1 was tested. Which inhibition did it give?
**A.** -5.12%

**Q.** For Nc1ncnc2c1ncn2[C@@H]1O[C@H](C(=O)N[C@@H](CCc2ccccc2)C(=O)NCC(=O)N2CCOCC2)[C@@H](O)[C@H]1O, which inhibition is on record?
**A.** -4.61%

**Q.** With CCCCCCCCN1C(=O)[C@@H](CC(=O)N2CCN(C(=O)OCC)CC2)C[C@@]2(C(=O)OC)C1=C[C@H](C1CCCC1)O[C@@H]2C as the molecule, how does the inhibition read?
**A.** -9.25%

**Q.** Clc1cccc2c1C1CC2CCN1Cc1ccccc1 (centres undefined) was tested. Which inhibition did it give?
**A.** -3.78%

**Q.** Which inhibition does the source give for COc1ccc(C2CC(c3cccs3)=NN2C(=O)CSc2nncs2)cc1OC (centres undefined) here?
**A.** -3.4%

**Q.** C#CCN([C@@H](C)C(=O)OCC)S(=O)(=O)c1ccc(Br)cc1F was tested. Which inhibition did it give?
**A.** -4.44%

**Q.** With COC(=O)Cc1nnn2c1[C@H](C)[C@@H](OC)c1cc(Br)ccc1-2 as the molecule, how does the inhibition read?
**A.** -5.26%

**Q.** With Cc1nc(NC(=O)C(C)(C)C)sc1[N+](=O)[O-] as the molecule, how does the inhibition read?
**A.** -3.6%

**Q.** Which inhibition does the source give for CC(=NNC(N)=O)c1ccc(Cl)c(-n2cccc2)c1 here?
**A.** -7.9%

**Q.** How did the inhibition turn out when O=C(NCc1ccccc1)[C@@H]1CCCN1C(=O)[C@@H](NS(=O)(=O)c1ccc(F)cc1F)C1CCCCC1 was run?
**A.** -2.67%

**Q.** With CCOC(=O)C1=C(C(=O)OCC)C2N(Cc3ccc(C#N)cc3)c3ccccc3[C@@]23C[C@@H](C(=O)OC)N(S(=O)(=O)c2ccc(F)cc2)C3=N1 (some centres undefined) as the molecule, how does the inhibition read?
**A.** -8.5%

**Q.** Which inhibition does the source give for COC(=O)[C@@]12C[C@@H](CC(=O)N3CCC(c4ccccc4)CC3)C(=O)N(Cc3ccccc3)C1=CCC(C)(C)C2 here?
**A.** -9.64%

**Q.** CCOC(=O)c1cccc(NC(=O)C2CCCN(S(=O)(=O)c3cnc[nH]3)C2)c1 (centres undefined) was tested. Which inhibition did it give?
**A.** -9.58%

**Q.** Which inhibition does the source give for CCCCCc1c(-c2ccc(OC)c(OC)c2)ncn1CCc1ccccc1OC here?
**A.** -11%

**Q.** With COC(=O)[C@]12C[C@H](CC(=O)NCc3ccc(OC)c(OC)c3)C(=O)N(Cc3ccccc3)C1=C[C@H](C(C)C)O[C@@H]2C1CC1 as the molecule, how does the inhibition read?
**A.** -11.2%

**Q.** Which inhibition does the source give for COc1cccc(CC(=O)N2CCN(C(=O)C(=O)c3cccc(C(F)(F)F)c3)CC2)c1 here?
**A.** -9.3%

**Q.** Which inhibition does the source give for Cc1[nH]nc2c1C(c1ccc(Br)cc1)NC2=O (centres undefined) here?
**A.** -4.02%

**Q.** Which inhibition does the source give for O=C(N[C@H](Cc1ccccc1)C(=O)N1CCCN(Cc2cccs2)CC1)[C@H]1O[C@@H](n2ccc(=O)[nH]c2=O)[C@H](O)[C@@H]1O here?
**A.** -3.41%

**Q.** For C[C@H](O)[C@@H]1CN2CCc3ccc(-c4ccc5c(c4)OCO5)cc3[C@@H]2C[C@@H]1N(C)C(=O)C1CCCCC1, which inhibition is on record?
**A.** -2.76%

**Q.** With CC(C)(C)C(c1nc2ccccc2[nH]1)n1c(Cc2csc3ccccc23)nc2ccccc21 (centres undefined) as the molecule, how does the inhibition read?
**A.** -10%

**Q.** Which inhibition does the source give for Oc1cccc2cc(-c3ccncc3)cnc12 here?
**A.** -5%

**Q.** Which inhibition does the source give for COc1ccc(C2CC(c3cccs3)=NN2c2nc(C)c(C(C)=O)s2)cc1OC (centres undefined) here?
**A.** 168% (active)

**Q.** For O=C(Nc1c(Cl)c(C2CC2)nn1-c1ccccc1)C(Cl)(Cl)Cl, which inhibition is on record?
**A.** -4.55%

**Q.** Which inhibition does the source give for CN1CCCc2nc(-c3ccccc3)ccc21 here?
**A.** -4.26%

**Q.** For COCCCn1c(C(=O)NC2CCCCC2)cc2c(=O)n3cccc(C)c3nc21, which inhibition is on record?
**A.** -7.34%

**Q.** COC(=O)[C@]12C[C@H](CC(=O)NCc3ccc(C)o3)C(=O)N(CCC3=CCCCC3)C1=C[C@H](C(C)(C)C)O[C@@H]2C was tested. Which inhibition did it give?
**A.** -11.3%

**Q.** Which inhibition does the source give for Cc1noc(C)c1NC(=O)Nc1ccc2c(c1)C(=O)N([C@H](C)CO)C[C@H](C)[C@H](CN(C)Cc1ccncc1)OCCCC[C@@H](C)O2 here?
**A.** -5.78%

**Q.** How did the inhibition turn out when COC(=O)[C@]12C[C@H](CC(=O)NCCC(C)C)C(=O)N(CCc3ccc(OC)c(OC)c3)C1=C[C@H](C(C)(C)C)O[C@@H]2C was run?
**A.** -8.8%

**Q.** How did the inhibition turn out when COc1cccc(CNC(=O)[C@H]2CCCN2C(=O)[C@H]2CCCN2C(=O)c2ccc(F)cc2)c1 was run?
**A.** -5.95%

**Q.** CC1CCN(C(=O)c2ncn3c2C(=O)N[C@@H](C)C3)CC1 was tested. Which inhibition did it give?
**A.** -3.16%

**Q.** CCOC(=O)[C@]12CCC=C1N(Cc1ccco1)C(=O)[C@H](CC(=O)NCc1cccc(C(F)(F)F)c1)C2 was tested. Which inhibition did it give?
**A.** -5.22%

**Q.** COCCCNC(=O)C[C@H]1C[C@@]2(C(=O)OC)C(=C[C@H](C(C)(C)C)O[C@@H]2C)N(Cc2ccc3c(c2)OCO3)C1=O was tested. Which inhibition did it give?
**A.** -3.83%

**Q.** How did the inhibition turn out when CC(=O)Nc1ccc(OC(=O)COc2ccc(Br)cc2)cc1 was run?
**A.** -4.58%

**Q.** How did the inhibition turn out when Cc1ccc2nc(-c3ccc(CN4CCC(n5cc(-c6ccccc6)[nH]c5=O)CC4)cc3)c(-c3ccccc3)nc2c1 was run?
**A.** -15.6%

**Q.** CC(C)(C)n1nc(C2CC2)c(Br)c1NC(=O)c1ccccc1F was tested. Which inhibition did it give?
**A.** -11.7%

**Q.** How did the inhibition turn out when CCOC(=O)Cn1c2c(n(-c3ccc(F)cc3)c1=O)C=C(c1ccccc1)[C@@H](C)C(C(=O)N(C)C1CCCCC1)=C2 was run?
**A.** -5.25%

**Q.** Which inhibition does the source give for CN(C)C(=O)N1CCN(C(=O)[C@@H](Cc2ccccc2)NC(=O)[C@H]2O[C@@H](n3ccc(N)nc3=O)[C@H](O)[C@@H]2O)CC1 here?
**A.** -3.39%

**Q.** How did the inhibition turn out when Cc1nc2c(OCc3ccc(Cl)cc3Cl)cccn2c1N(C)CC1CC1 was run?
**A.** -6.39%

**Q.** O=C(N[C@H](C(=O)N1CCC[C@H]1C(=O)NCCc1ccccc1Cl)c1ccccc1)c1ccccc1 was tested. Which inhibition did it give?
**A.** -4.64%

**Q.** With COC(=O)c1c(-c2ccc(OC)cc2)c2c(c3c4ccccc4n(S(=O)(=O)c4ccc(C)cc4)c13)C(=O)N(C)C2 as the molecule, how does the inhibition read?
**A.** -10.3%

**Q.** With O=C(O)Cn1cnc2c(NCc3ccccc3)ncnc21 as the molecule, how does the inhibition read?
**A.** -6.21%

**Q.** How did the inhibition turn out when Brc1ccc(COCCc2cn(Cc3ccccc3)c3ccccc23)cc1 was run?
**A.** -2.59%

**Q.** How did the inhibition turn out when CCCCCCCCN1C(=O)[C@@H](CC(=O)NCCCC)C[C@@]2(C(=O)OC)C1=C[C@H](C(C)(C)C)O[C@@H]2C was run?
**A.** -9.75%

**Q.** For CCCCCCCCN1C(=O)[C@@H](CC(=O)NCc2ccccc2)C[C@@]2(C(=O)OC)C1=C[C@H](C(C)(C)C)O[C@@H]2C, which inhibition is on record?
**A.** -8.36%
